PubChem BioAssay AID1970 (National Center for Advancing Translational Sciences (NCATS), 2009)
Inconclusive results are not listed. Active and inactive are the calls of the source. Calls come from the whole dose curve; as a rule, active = well fitted inhibition curve with a large enough effect; inconclusive = small, poorly fitted or top-dose-only effect; inactive = flat fitted curve, though single readings scatter.

Molecular target: Dual specificity protein kinase CLK4 (Homo sapiens) (UniProt Q9HAZ1)
Sequence (Q9HAZ1 whole entry, looked up): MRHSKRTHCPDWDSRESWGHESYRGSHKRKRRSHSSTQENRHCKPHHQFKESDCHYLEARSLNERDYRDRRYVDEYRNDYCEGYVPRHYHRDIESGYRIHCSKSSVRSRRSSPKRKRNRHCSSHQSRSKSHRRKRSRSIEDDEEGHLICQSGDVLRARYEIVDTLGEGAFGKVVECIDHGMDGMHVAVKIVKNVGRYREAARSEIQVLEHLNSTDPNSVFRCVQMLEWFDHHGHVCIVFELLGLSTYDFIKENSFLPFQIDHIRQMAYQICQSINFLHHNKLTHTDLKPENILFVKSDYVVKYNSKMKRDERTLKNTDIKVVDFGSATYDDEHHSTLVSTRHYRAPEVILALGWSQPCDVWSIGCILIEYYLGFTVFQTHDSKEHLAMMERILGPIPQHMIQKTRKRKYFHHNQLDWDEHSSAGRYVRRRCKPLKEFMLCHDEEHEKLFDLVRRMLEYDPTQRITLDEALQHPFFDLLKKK
Assay: Confirmation Assay for Inhibitors of CDC-like Kinase 4 (Kinase-Glo Assay)
Details: recombinant Clk4, Kinase-Glo ATP depletion luminescence; series mostly up to 47.7 µM
Procedure, shortened: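 Read-out was Kinase-Glo luciferase luminescence of ATP left after 4.5 h room-temperature reaction. Final conditions: Clk4 25 nM, ATP 1 uM, RS peptide 100 uM, 25 mM Tris pH 7.5, 10 mM MgCl2, 0.5 mM EGTA, 2.5 mM DTT, 0.01% Triton X-100.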

Potency, active:
CCN(Cc1cccs1)c1ncnc2ccc(-c3ccc4c(c3)OCO4)cc12 51.9 nM, c1cncc(CNc2ncnc3ccc(-c4cccnc4)cc23)c1 7940 nM, c1coc(-c2ccc3ncnc(NCc4cccs4)c3c2)c1 823 nM, Cc1cccc(-c2ccc3ncnc(NCc4cccc(F)c4)c3c2)c1 4470 nM, CCOC(=O)c1ccc(-c2ccc3ncnc(NCCc4cnc[nH]4)c3c2)o1 92.3 nM, Cc1cccc(CNc2ncnc3ccc(-c4ccc5c(c4)OCO5)cc23)c1 112 nM, c1nc(NCC2CCCO2)c2ccc(-c3ccc4c(c3)OCO4)cc2n1 (stereo unspecified) 8440 nM, c1cncc(-c2ccc3ncnc(NCc4cccs4)c3c2)c1 3980 nM, c1csc(CNc2ncnc3ccc(-c4ccoc4)cc23)c1 184 nM, Cc1nc(CNc2ncnc3ccc(-c4ccoc4)cc23)cs1 232 nM, CC(c1ccco1)N(C)c1ncnc2ccc(-c3ccc4c(c3)OCO4)cc12 (stereo unspecified) 67.1 nM, c1nc(OCc2cnc[nH]2)c2cc(-c3ccc4c(c3)OCO4)ccc2n1 6540 nM, CN(Cc1ccco1)c1ncnc2ccc(-c3ccoc3)cc12 316 nM, Fc1c(-c2ccc3ncnc(NCc4cccs4)c3c2)ccc2c1OCO2 65.4 nM, Cc1nc(CN(C)c2ncnc3ccc(-c4ccc5c(c4)OCO5)cc23)cs1 33.6 nM, c1nc(N2CCC(N3CCCC3)CC2)c2cc(-c3ccc4c(c3)OCO4)ccc2n1 4630 nM, Cc1csc(CNc2ncnc3cc(-c4ccc5c(c4)OCO5)ccc23)n1 8440 nM, FC1(F)Oc2ccc(-c3ccc4ncnc(NCc5cccs5)c4c3)cc2O1 18400 nM, Cc1ccsc1CNc1ncnc2ccc(-c3ccc4c(c3)OCO4)cc12 33.6 nM, CCOC(=O)c1ccc(-c2ccc3ncnc(NCc4cccs4)c3c2)o1 116 nM, CCN(Cc1sccc1C)c1ncnc2ccc(-c3ccc4c(c3)OCO4)cc12 146 nM, CCOC(=O)c1ccoc1-c1ccc2ncnc(NCCc3cnc[nH]3)c2c1 23200 nM, c1coc(CCNc2ncnc3ccc(-c4ccc5c(c4)OCO5)cc23)c1 59.8 nM, Fc1cccc(CNc2ncnc3ccc(-c4ccoc4)cc23)c1 3160 nM, Cc1nc(CNc2ncnc3ccc(-c4oc(-c5ccccc5)nc4C)cc23)cs1 2320 nM, Clc1ccccc1-c1ccc2ncnc(NCc3cccs3)c2c1 7940 nM
